According to PubChem BioAssay AID720519 (National Center for Advancing Translational Sciences (NCATS), 2013):
Results filed as inconclusive are left out. Unmarked numbers belong to inactive results. The source made the active and inactive calls. Calls come from the whole dose curve; as a rule, active = well fitted activation curve with a large enough effect; inconclusive = small, poorly fitted or top-dose-only effect; inactive = flat fitted curve, though single readings scatter.

Assay: qHTS for Inhibitors of Cell Surface uPA Generation: Confirmatory Assay for Cherry-picked Compounds; for inhibition: 0% is about no effect
Settings: cell surface uPA activity generation, qHTS confirmation; series mostly up to 115 µM; inhibition: at the top concentration
Summary of the method: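 RAW 264.7 cells at 4000/well, incubated overnight, then treated with compounds. After 24 h at 37 C, viability was read by ATPlite luminescence. An increase in signal indicates blocked uPA-dependent LF entry.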
Potency is the fitted concentration of half-maximal effect.

First: CC(C)NC(=O)NC(=O)CN1C(=O)NC(Cc2c[nH]c3ccccc23)C1=O (stereo not drawn)
Second: COC(=O)C(CCSC)NC(=O)Cn1ncc2c(=O)oc3ccccc3c21 (stereo not drawn)
The “inhibition” value of the first is lower: -2.11% for the first, 0.519% for the second.

Compared with `CCN(CC)CCCNC(=O)c1cn(C)c(=O)c2c1c1ccccc1n2C`, `COc1ccccc1CNC(=O)CCn1c(=O)oc2ccccc21` is lower in “inhibition” value: 5.19% for the first, -1.34% for the second.

Going from `CS(=O)(=O)N1CCC(C(=O)Nc2ccccc2)CC1` to `Cc1ccc(S(=O)(=O)N2CCC(C)CC2)cc1`, the “inhibition” value rises from -0.392% to 1.99%.

Going from `COCCN(C(=O)c1ccc(OC2CCN(S(=O)(=O)N(C)C)CC2)cc1)C(C)C` to `COc1ccc(N(C(C)C(=O)NN=C2CCCC2)S(C)(=O)=O)cc1` (stereo not drawn), the “inhibition” value falls from 0.226% to -0.44%.

Going from `CCOC(=O)C1=C(C)N(Cc2ccccc2)C(=O)NC1c1ccc(OC)cc1` (stereo not drawn) to `CCOC(=O)c1cc(-c2ccccc2C)n(CC2CC(c3ccc(OC)cc3)=NO2)n1` (stereo not drawn), the “inhibition” value falls from -1.56% to -3.81%.

Compared with `CN(C)C(=S)Nc1ccc(S(=O)(=O)N2CCCCC2)cc1`, `Cc1ccc(S(=O)(=O)N2CCC(C(=O)OC(C)C(=O)NC3CCCCC3C)CC2)cc1` (stereo not drawn) is higher in “inhibition” value: -1.79% for the first, -0.0734% for the second.

First: O=c1[nH]c2ccccc2cc1CN(CC1CCCO1)S(=O)(=O)c1ccccc1 (stereo not drawn)
Second: COc1ccc(OC)c(S(=O)(=O)N2CCN(Cc3ccccc3)CC2)c1
The “inhibition” value of the first is lower: -0.407% for the first, -0.0908% for the second.

Compared with `Cc1cc(NC(=O)COc2cccc([N+](=O)[O-])c2)no1`, `O=C(CSc1ccc([N+](=O)[O-])cn1)Nc1nccs1` is higher in “inhibition” value: -2.33% for the first, -1.37% for the second.

First: CCC1=NN(C(=O)C(=O)Nc2ccc(OC)cc2)C(O)(C(F)(F)F)C1 (stereo not drawn)
Second: COc1ccc(-n2nnnc2SCC(=O)Nc2nnc(C)s2)cc1
The “inhibition” value of the first is lower: -1.82% for the first, -0.694% for the second.

First: C[C@H](O)[C@@H]1C(=O)N2CCc3ccc(-c4cccc(F)c4)cc3[C@@H]2C[C@@H]1N(C)C(=O)C(C)(C)C
Second: CC(O)[C@H]1CNC(=O)C(=O)N1CCc1cccc(F)c1 (stereo partly drawn)
The “inhibition” value of the first is lower: -3.53% for the first, 0.53% for the second.

Compared with `CSc1nc(-c2ccccc2)nc(C(Cl)Cl)n1`, `CS/C(=C\[N+](=O)[O-])Nc1ccccc1` is higher in “inhibition” value: -3.76% for the first, -3.31% for the second.

Going from `Cc1ccc(OCc2cc(C(=O)N(C)Cc3cc(C4CC4)n[nH]3)no2)cc1C` to `CCOC(=O)Cn1c(=O)cc(C)c2cccc(C)c21`, the “inhibition” value rises from -3.14% to 6.99%.

Compared with `CN(CCC#N)C(=S)Nc1ccc(Oc2ccccc2)cc1`, `OC(COc1ccc(Br)cc1)CN1CCN(c2ccccc2)CC1` (stereo not drawn) is higher in “inhibition” value: -1.16% for the first, -0.285% for the second.

Going from `Cc1ccc(S(=O)(=O)NCC(=O)OC(C)C(=O)NCc2ccc3c(c2)OCO3)cc1` (stereo not drawn) to `O=C(CCS(=O)(=O)c1ccc2c(c1)NC(=O)CS2)NCc1cccs1`, the “inhibition” value rises from -1.17% to 0.665%.

Compared with `O=C1CCCC/C1=C\Nc1ccc(S(=O)(=O)Nc2cnc3ccccc3n2)cc1`, `O=C(NCc1ccccn1)C1CCN(C(=O)c2cc3sccc3n2Cc2ccc(F)cc2)CC1` is lower in “inhibition” value: -1.58% for the first, -2.71% for the second.

Going from `C=CC[n+]1c(/C=C/c2ccc(OC(C)=O)c(OC)c2)ccc2ccccc21` to `C=CCOC(=O)C1=C(C)NC(C)=C(C(=O)OCC=C)C1c1cn(-c2ccccc2)nc1-c1ccco1`, the “inhibition” value rises from -3.82% to 2.24%.

Compared with `CC(=O)c1cccc(NC(=O)N2C3CCC2CC(O)(c2cccnc2)C3)c1` (stereo not drawn), `NC(=O)c1cc2ccncc2c2ccccc12` is lower in “inhibition” value: 0.799% for the first, -1.41% for the second.

Going from `Cn1c(C2CCCCC2)nc2cc(N)ccc21` to `CCNC(=S)NNC(=O)c1ccncc1`, the “inhibition” value rises from -2.73% to -1.76%.

In the case of `O=C(CNC(=O)c1ccc(Br)o1)NNC(=O)c1ccccc1`, the “inhibition” value is reported as -1.22%.

In the case of `CC(C)C1Oc2ccccc2N(CC(=O)NC2CCCCC2)C1=O` (stereo not drawn), the Potency is reported as 32.9 µM (active).
